Data from PubChem BioAssay (NCI).
About 83,000 compounds went through this panel and 20% of them were active in at least one assay; those are over-represented in the sample as a whole.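 Treatment: one concentration, 48 hours, 96-well format. Scoring: percent growth, with anything below 10 considered active.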

How the values were obtained:
Assay in all cases: NCI-60 one-dose screen, 48 h (100 = growth as untreated, 0 = no growth, -100 = all killed)
A549/ATCC NSCLC = settings: 10 µM unless noted
COLO 205 colon = settings: 10 µM
RXF 393 renal = settings: 10 µM unless noted
UACC-257 melanoma = settings: 10 µM unless noted
HT29 colon = settings: 10 µM unless noted
SNB-19 CNS = settings: 10 µM unless noted
SN12C renal = settings: 10 µM unless noted
UO-31 renal = settings: 10 µM unless noted
A498 renal = settings: 10 µM unless noted
OVCAR-5 ovarian = settings: 10 µM unless noted
SK-OV-3 ovarian = settings: 10 µM unless noted
HS 578T breast = settings: 10 µM unless noted
T-47D breast = settings: 10 µM unless noted
MDA-MB-435 melanoma = settings: 10 µM unless noted
HCT-116 colon = settings: 10 µM unless noted
HCC-2998 colon = settings: 10 µM unless noted
MDA-MB-231 breast = settings: 10 µM unless noted
SF-295 CNS = settings: 10 µM unless noted
SK-MEL-5 melanoma = settings: 10 µM unless noted
OVCAR-8 ovarian = settings: 10 µM unless noted

Measured: growth

COC[CH2][Hg][C]#[C][Hg][CH2]COC
inactive: A549/ATCC NSCLC 99.1% | COLO 205 colon 100% | RXF 393 renal 59.4% | UACC-257 melanoma 105% | HT29 colon 100% | SNB-19 CNS 108% | SN12C renal 96% | UO-31 renal 92.8% | A498 renal 103% | OVCAR-5 ovarian 116% | SK-OV-3 ovarian 96.5% | HS 578T breast 85.3% | T-47D breast 91.7% | MDA-MB-435 melanoma 43% | HCT-116 colon 99.2% | HCC-2998 colon 103%

Oc1c(Br)cc(Br)cc1Br.[Cu+2]
inactive: A549/ATCC NSCLC 98% | COLO 205 colon 108% | MDA-MB-231 breast 111% | RXF 393 renal 109% | SF-295 CNS 97.6% | UACC-257 melanoma 101% | HT29 colon 104% | SNB-19 CNS 118% | SK-MEL-5 melanoma 102% | SN12C renal 110% | UO-31 renal 81.2% | A498 renal 106% | OVCAR-8 ovarian 103% | OVCAR-5 ovarian 120% | SK-OV-3 ovarian 94.3% | HS 578T breast 109% | T-47D breast 119% | MDA-MB-435 melanoma 105% | HCT-116 colon 98.4% | HCC-2998 colon 95.8%

CCN1CC2(CN(CC)C1=S)C(=O)NC(=O)NC2=O
inactive: A549/ATCC NSCLC 99.9% | COLO 205 colon 115% | MDA-MB-231 breast 110% | RXF 393 renal 116% | SF-295 CNS 95.1% | UACC-257 melanoma 94.7% | HT29 colon 90.3% | SNB-19 CNS 107% | SK-MEL-5 melanoma 106% | SN12C renal 107% | UO-31 renal 99.4% | A498 renal 112% | OVCAR-8 ovarian 101% | OVCAR-5 ovarian 114% | SK-OV-3 ovarian 97.4% | HS 578T breast 104% | T-47D breast 90.4% | MDA-MB-435 melanoma 103% | HCT-116 colon 97.3% | HCC-2998 colon 99.7%
